The sample as a whole holds a higher share of hits than the screen did.
IDE exosite inh: exo-site inhibitors of human IDE, primary screen, biochemical, fluorescence anisotropy, probe displacement; Insulin-degrading enzyme (Homo sapiens), P14735; purified IDE, FL-6b probe fluorescence polarization; hits give low values; z-score at 20 µM; hit rate 6.3% among 17,000; AID 1259349, 2017;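 active = z-score of -3 or lower, meaning strong loss of probe binding signal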;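 note: His-tagged human IDE residues 42-1019 made in E. coli with 30 nM FL-6b probe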
Target sequence (P14735 42-1019 limits assumed): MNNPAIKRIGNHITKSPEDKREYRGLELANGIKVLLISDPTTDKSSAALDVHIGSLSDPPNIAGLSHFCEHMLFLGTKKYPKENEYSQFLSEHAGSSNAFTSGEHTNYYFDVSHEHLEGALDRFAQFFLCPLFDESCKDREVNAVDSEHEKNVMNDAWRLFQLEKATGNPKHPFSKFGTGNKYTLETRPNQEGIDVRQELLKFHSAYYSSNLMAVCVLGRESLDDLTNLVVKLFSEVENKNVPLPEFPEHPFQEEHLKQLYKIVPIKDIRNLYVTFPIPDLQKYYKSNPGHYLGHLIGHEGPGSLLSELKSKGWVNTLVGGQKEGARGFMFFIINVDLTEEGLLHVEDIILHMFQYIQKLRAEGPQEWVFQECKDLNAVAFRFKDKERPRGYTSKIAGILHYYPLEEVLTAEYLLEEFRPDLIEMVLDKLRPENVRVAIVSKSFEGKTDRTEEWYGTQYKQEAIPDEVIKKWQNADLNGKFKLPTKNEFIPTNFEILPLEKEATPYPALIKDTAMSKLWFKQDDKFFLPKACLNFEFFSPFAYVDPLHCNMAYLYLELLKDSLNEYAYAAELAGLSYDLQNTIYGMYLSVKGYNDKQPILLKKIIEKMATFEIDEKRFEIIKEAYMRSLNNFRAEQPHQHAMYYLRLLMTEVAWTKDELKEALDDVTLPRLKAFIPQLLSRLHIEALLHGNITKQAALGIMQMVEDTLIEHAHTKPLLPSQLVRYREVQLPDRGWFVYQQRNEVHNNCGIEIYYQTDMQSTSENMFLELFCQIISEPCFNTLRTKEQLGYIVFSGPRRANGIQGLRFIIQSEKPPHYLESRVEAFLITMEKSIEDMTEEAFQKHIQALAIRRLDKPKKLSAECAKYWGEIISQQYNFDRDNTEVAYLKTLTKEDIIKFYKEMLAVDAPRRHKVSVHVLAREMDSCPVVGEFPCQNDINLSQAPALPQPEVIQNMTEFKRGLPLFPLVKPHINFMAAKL
Hits are given with their value; - = inactive; ! = a repeat was not active.

SMILES | IDE exosite inh
COc1ccc(C#Cc2ccc([C@@H]3[C@@H](CO)N4C(=O)CN(C(C)=O)C[C@@H]34)cc2)cc1 | -
O=C(C[C@H]1CC[C@H](NC(=O)c2cccnc2)[C@@H](CO)O1)NCc1ccc(Cl)c(Cl)c1 | -
Cc1ccccc1-c1ccc([C@H]2[C@H]3CN(S(=O)(=O)Cc4ccccc4)CCCCN3[C@H]2CO)cc1 | -
O=C(C[C@H]1CC[C@@H]2[C@H](COC[C@H](O)CN2C(=O)c2ccncc2)O1)NCc1cc(F)cc(F)c1 | -
CS(=O)(=O)N1[C@@H](C#N)[C@H](c2ccccc2)[C@@H]1CO | -
O=C(c1cccnc1)N1CC(=O)N2[C@H](CO)[C@H](c3ccc(C#CCC4CCCC4)cc3)[C@@H]2C1 | -
COCC(=O)N1CC[C@@H]2[C@H]1c1cc(-c3cccc(F)c3)ccc1N(C)[C@H]2CO | -
COc1ccc(C#Cc2ccc([C@H]3[C@H](CO)N4CCCCN(C(=O)Nc5ccccc5F)C[C@@H]34)cc2)cc1 | -
COc1ccccc1NC(=O)N1CCCCN2[C@H](C1)[C@@H](c1ccc(-c3cccc(C)c3)cc1)[C@@H]2CO | -
Cc1cccc(-c2ccc([C@H]3[C@H](CO)N4CCCCN(CCC(F)(F)F)C[C@@H]34)cc2)c1 | -
COc1cccc(-c2ccc([C@@H]3[C@H](CO)N4C(=O)CN(C(=O)CN5CCOCC5)C[C@@H]34)cc2)c1 | -6.3
COc1cccc(CN2[C@@H]3CNC[C@H]2[C@H]3c2ccc(-c3ccccc3OC)cc2)c1 | -3.4
CS(=O)(=O)N1CCCCN2[C@H](CO)[C@H](c3ccc(C4=CCCC4)cc3)[C@@H]2C1 | -
C[C@@H]1CCCCO[C@@H](CN(C)S(=O)(=O)c2cn(C)cn2)[C@H](C)CN([C@@H](C)CO)C(=O)c2cc(N(C)C)ccc2O1 | -
O=C1CN(S(=O)(=O)Cc2ccccc2)C[C@H]2[C@@H](c3ccc(C#CCC4CCCC4)cc3)[C@@H](CO)N12 | -
COc1ccc(C[C@H]2CCn3nncc3COC[C@@H](c3ccccc3)NC2=O)cc1 | -
CCCC#Cc1ccc([C@H]2[C@H](CO)N3C(=O)CN(C(=O)CN4CCOCC4)C[C@@H]23)cc1 | -
O=C(Nc1ccc(F)cc1)N1CC(=O)N2[C@H](CO)[C@@H](c3ccc(-c4ccc(F)cc4)cc3)[C@H]2C1 | -
CS(=O)(=O)N1C[C@H](O)COC[C@H]2O[C@@H](CC(=O)NCc3ccccc3)CC[C@@H]21 | -
CC(C)CC#Cc1ccc([C@H]2[C@H](CO)N3C(=O)CN(S(=O)(=O)c4ccccc4)C[C@@H]23)cc1 | -
O=C(NCC1CC1)[C@H]1[C@H](CO)[C@H]2Cn3c(ccc(-c4cccnc4)c3=O)[C@H]2N1Cc1cocn1 | -
CS(=O)(=O)N1CC(=O)N2[C@H](CO)[C@H](c3ccc(C#Cc4ccccc4)cc3)[C@@H]2C1 | -5.45
O=C(NC1CCC1)[C@@H]1[C@@H](CO)[C@@H]2Cn3c(ccc(-c4ccncc4)c3=O)[C@H]1N2Cc1cocn1 | -
CCC(=O)N1CCCCN2[C@H](CO)[C@H](c3ccc(C#CCOC)cc3)[C@@H]2C1 | -
COCC(=O)N1[C@H](C#N)[C@@H](c2ccccc2-c2ccccc2F)[C@H]1CO | -
SMILES | IDE exosite inh
COc1ccccc1-c1ccc([C@H]2[C@@H](CO)N(C(=O)c3cccc(F)c3)[C@H]2C#N)cc1 | -4.2
COc1cccc(-c2ccc3c(c2)[C@@H]2[C@@H](CCN2S(=O)(=O)c2ccccc2F)[C@H](CO)N3)c1 | -
COCC(=O)N1C[C@H](C)[C@H](OC)CN(C)C(=O)c2ccc(NC(=O)Nc3cccc(F)c3)cc2OC[C@@H]1C | -
COc1ccc(S(=O)(=O)Nc2ccc3c(c2)[C@H]2C[C@H](CC(=O)N(C)C)O[C@@H](CO)[C@H]2O3)cc1 | -
Cc1ccccc1S(=O)(=O)N1CC(=O)N2[C@H](C1)[C@H](c1ccc(C#CCN(C)C)cc1)[C@@H]2CO | -
CCCNC(=O)Nc1ccc2c(c1)OC[C@@H](C)N(C(=O)C1CCOCC1)C[C@H](C)[C@H](OC)CN(C)C2=O | -
Cc1cccc(-c2ccc([C@@H]3[C@H]4CN(C(=O)NC5CCCCC5)CC(=O)N4[C@H]3CO)cc2)c1 | -15.8
COc1ccccc1-c1ccc(C2[C@H]3CNC[C@@H]2N3Cc2cc(-c3ccccc3)on2)cc1 (some centres not stated) | -
Cc1cccc(-c2ccc([C@H]3[C@H]4CN(C(=O)c5ccncc5)CCCCN4[C@H]3CO)cc2)c1 | -3.05
O=C(C1CCOCC1)N1CC2(C1)[C@@H](c1ccccc1)[C@H](CO)N2Cc1ccccc1F | -
Cc1ccc(-c2ccc(C3[C@H]4CNC[C@@H]3N4C(=O)NC(C)C)cc2)cc1 (some centres not stated) | -
OC[C@@H]1[C@H](c2ccc(C#Cc3ccccc3)cc2)[C@@H]2CN(CC3CCOCC3)CCCCN12 | -3.9
Cc1ccccc1-c1ccc([C@@H]2[C@H]3CN(S(C)(=O)=O)CCCCN3[C@H]2CO)cc1 | -5.2
CO[C@H]1CC[C@@H]2CCN(C)C(=O)[C@@H](C)N(C)C(=O)c3cccc(C#N)c3OC[C@H]1O2 | -
CNC(=O)C[C@@H]1CC[C@H]2[C@@H](COc3ccc(NC(=O)c4ccccc4F)cc3C(=O)N2C)O1 | -
CC(=O)N1[C@H](CO)[C@@H](c2ccccc2)C12CN(Cc1ccc(Cl)cc1)C2 | -
COc1ccc2c3c(n(C)c2c1)[C@H](CO)N(Cc1ccccc1F)CC31CCN(C(=O)C2CCOCC2)CC1 | -
COCC(=O)N1CCC2(CC1)CN(Cc1cc(F)ccc1F)[C@H](CO)c1c2c2ccc(OC)cc2n1C | -4
N#C[C@H]1[C@@H](c2ccccc2)[C@H](CO)N1C(=O)c1ccc2c(c1)OCO2 | -
CC(C)C#Cc1ccc([C@H]2[C@H]3CN(S(=O)(=O)c4ccccc4)CC(=O)N3[C@H]2CO)cc1 | -
COCC(=O)N1CC(=O)N2[C@H](CO)[C@@H](c3ccc(-c4cccnc4)cc3)[C@H]2C1 | -
O=C(Nc1ccccc1F)N1CC(=O)N2[C@H](CO)[C@H](c3ccc(-c4cccnc4)cc3)[C@@H]2C1 | -
COCC(=O)N1[C@@H](CO)[C@@H]2c3ccccc3N(C(=O)Nc3ccccc3Cl)C[C@@H]21 | -
CC(=O)N1CCCCN2[C@@H](CO)[C@@H](c3ccc(C#Cc4ccccc4F)cc3)[C@@H]2C1 | -
COc1ccccc1-c1ccc([C@H]2[C@H]3CN(S(=O)(=O)c4cn(C)cn4)CCCCN3[C@H]2CO)cc1 | -
SMILES | IDE exosite inh
O=C(N[C@H]1CC[C@@H](CC(=O)N2CCOCC2)O[C@H]1CO)c1cccc(F)c1 | -
O=C(Nc1ccc(F)cc1)N1CCCCN2[C@H](C1)[C@H](c1ccc(C#Cc3ccccc3)cc1)[C@@H]2CO | -
CN1C(=O)c2cc(NC(=O)c3cccc(F)c3)ccc2OC[C@H]2O[C@H](CC(=O)NCC3CCCCC3)CC[C@H]21 | -3.23!
C[C@@H]1CN([C@@H](C)CO)C(=O)c2cc(/C=C/c3ccccc3)cnc2O[C@@H]1CN(C)S(=O)(=O)c1ccccc1F | -4
COCC#Cc1ccc([C@@H]2[C@H]3CN(C(=O)CN4CCOCC4)CC(=O)N3[C@H]2CO)cc1 | -
CC(C)CC#Cc1ccc([C@@H]2[C@@H](CO)N3C(=O)CN(C(=O)NC(C)C)C[C@H]23)cc1 | -
COc1cccc(-c2ccc([C@H]3[C@@H](CO)N4C(=O)CN(C(=O)c5cccnc5)C[C@@H]34)cc2)c1 | -
